Assay results published in ChEMBL document CHEMBL2218924, “A broad activity screen in support of a chemogenomic map for kinase signalling research and drug discovery” (Biochem J, 2013).

What follows are compounds tested against T1, Serine/threonine-protein kinase D1 (Homo sapiens) (UniProt Q15139). Conditions: at 1 µM.
T1 sequence (whole entry): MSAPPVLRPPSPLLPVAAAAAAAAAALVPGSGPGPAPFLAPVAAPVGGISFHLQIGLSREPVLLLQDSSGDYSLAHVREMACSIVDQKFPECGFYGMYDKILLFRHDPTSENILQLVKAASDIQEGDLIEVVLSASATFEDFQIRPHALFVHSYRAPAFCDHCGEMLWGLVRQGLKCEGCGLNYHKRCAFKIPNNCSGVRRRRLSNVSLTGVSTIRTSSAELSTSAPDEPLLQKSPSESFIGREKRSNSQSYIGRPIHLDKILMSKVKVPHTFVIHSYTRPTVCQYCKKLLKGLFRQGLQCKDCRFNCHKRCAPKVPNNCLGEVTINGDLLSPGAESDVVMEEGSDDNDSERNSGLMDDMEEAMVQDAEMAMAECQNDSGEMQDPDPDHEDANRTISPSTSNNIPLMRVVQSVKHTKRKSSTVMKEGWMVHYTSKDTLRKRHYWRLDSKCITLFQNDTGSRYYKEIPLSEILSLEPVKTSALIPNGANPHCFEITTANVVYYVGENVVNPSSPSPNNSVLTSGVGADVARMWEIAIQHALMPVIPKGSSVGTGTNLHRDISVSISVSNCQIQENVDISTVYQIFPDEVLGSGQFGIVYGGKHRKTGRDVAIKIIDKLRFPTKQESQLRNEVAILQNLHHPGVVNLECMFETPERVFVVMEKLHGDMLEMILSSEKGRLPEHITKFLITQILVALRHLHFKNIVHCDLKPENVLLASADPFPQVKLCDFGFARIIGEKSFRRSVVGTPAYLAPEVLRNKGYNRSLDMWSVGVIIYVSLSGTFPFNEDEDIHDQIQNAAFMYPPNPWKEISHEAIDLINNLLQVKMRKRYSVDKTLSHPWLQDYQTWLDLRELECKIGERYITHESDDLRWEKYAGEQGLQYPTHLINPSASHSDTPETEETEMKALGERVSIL

Question: With Cc1cc(C)c(/C=C2\C(=O)Nc3ccccc32)[nH]1 as the compound, how does the residual activity read?
Answer: The residual activity was 78%.

Question: How did the residual activity turn out when N#C/C(=C1/Nc2ccccc2S1)c1ccnc(NCCc2cccnc2)n1 was run?
Answer: Its residual activity is 73%.

What follows are compounds tested against T1, Serine/threonine-protein kinase D1 (Homo sapiens). Conditions: at 10 µM.

Question: With COc1ccc(COc2ccc(Cc3cnc(N)nc3N)cc2OC)cc1 as the compound, how does the residual activity read?
Answer: The residual activity was 77%.

Question: How did the residual activity turn out when CC(C)(C)c1nc2c3ccc(F)cc3c3c(=O)[nH]ccc3c2[nH]1 was run?
Answer: Its residual activity is 16%.

Question: Which residual activity does the source give for O=C(c1cc2cc(O)ccc2[nH]1)c1cc2cc(O)ccc2[nH]1 here?
Answer: Its residual activity is 23%.

Question: O=C1Nc2ccccc2/C1=C\c1c(Cl)[nH]c2ccccc12 was tested. Which residual activity did it give?
Answer: Its residual activity is 65%.

Question: With CC(C)N(CCC(=O)c1ccc2ccccc2c1)Cc1ccccc1 as the compound, how does the residual activity read?
Answer: Its residual activity is 84%.

Question: CCN1/C(=C/C(C)=O)Sc2ccc(OC)cc21 was tested. Which residual activity did it give?
Answer: Its residual activity is 18%.

Question: Which residual activity does the source give for NCCNc1ncc(C(N)=O)c(Nc2cccc(C(F)(F)F)c2)n1 here?
Answer: The residual activity was 8%.

Question: With N#Cc1c(NC(=O)c2cccc3ccccc23)sc2c1CCCC2 as the compound, how does the residual activity read?
Answer: Its residual activity is 83%.

Question: With Nc1nc(Nc2ccc(S(N)(=O)=O)cc2)nn1C(=O)c1c(F)cccc1F as the compound, how does the residual activity read?
Answer: Its residual activity is 19%.

Question: For COc1ccc(-c2cnc3c(-c4ccsc4)cnn3c2)cc1, which residual activity is on record?
Answer: Its residual activity is 97%.

Question: How did the residual activity turn out when CCCCc1c(-c2ccc(OC)cc2)[nH]c2nccnc12 was run?
Answer: The residual activity was 84%.

Question: How did the residual activity turn out when Nc1nccc(-c2c(-c3ccc(F)cc3)ncn2C2CCNCC2)n1 was run?
Answer: Its residual activity is 3%.

Question: Which residual activity does the source give for Fc1ccc(-c2nc3n(c2-c2ccncc2)CCS3)cc1 here?
Answer: The residual activity was 48%.

Question: Which residual activity does the source give for O=C(NC(NC(=S)Nc1ccc(F)c([N+](=O)[O-])c1)C(Cl)(Cl)Cl)C(c1ccccc1)c1ccccc1 (centres undefined) here?
Answer: Its residual activity is 88%.

Question: For NC(=O)c1ccc(-c2nc(-c3ccc4c(c3)OCCO4)c(-c3ccccn3)[nH]2)cc1, which residual activity is on record?
Answer: Its residual activity is 62%.

Question: Which residual activity does the source give for COc1ccc(Cl)cc1NC(=O)Nc1cc(C)nc2ccccc12 here?
Answer: The residual activity was 87%.

Question: How did the residual activity turn out when CCN(CC)CCNC(=O)c1c(C)[nH]c(/C=C2\C(=O)Nc3ccc(Cl)cc32)c1C was run?
Answer: Its residual activity is 4%.

Question: O=c1c(-c2ccc(F)cc2)c(-c2ccncc2)[nH]n1-c1ccc(Cl)cc1 was tested. Which residual activity did it give?
Answer: The residual activity was 37%.

Question: For CCOc1nc(NC(=O)Cc2cc(OC)ccc2OC)cc(N)c1C#N, which residual activity is on record?
Answer: The residual activity was 54%.

Question: For Oc1cccc(-c2nc(N3CCOCC3)c3oc4ncccc4c3n2)c1, which residual activity is on record?
Answer: The residual activity was 89%.

Question: Which residual activity does the source give for N#C/C(=C1/Nc2ccccc2S1)c1ccnc(NCCc2cccnc2)n1 here?
Answer: Its residual activity is 36%.

The compounds below were run against T2, Serine/threonine-protein kinase D2 (Homo sapiens) (UniProt Q9BZL6). Conditions: at 1 µM.
T2 sequence (whole entry): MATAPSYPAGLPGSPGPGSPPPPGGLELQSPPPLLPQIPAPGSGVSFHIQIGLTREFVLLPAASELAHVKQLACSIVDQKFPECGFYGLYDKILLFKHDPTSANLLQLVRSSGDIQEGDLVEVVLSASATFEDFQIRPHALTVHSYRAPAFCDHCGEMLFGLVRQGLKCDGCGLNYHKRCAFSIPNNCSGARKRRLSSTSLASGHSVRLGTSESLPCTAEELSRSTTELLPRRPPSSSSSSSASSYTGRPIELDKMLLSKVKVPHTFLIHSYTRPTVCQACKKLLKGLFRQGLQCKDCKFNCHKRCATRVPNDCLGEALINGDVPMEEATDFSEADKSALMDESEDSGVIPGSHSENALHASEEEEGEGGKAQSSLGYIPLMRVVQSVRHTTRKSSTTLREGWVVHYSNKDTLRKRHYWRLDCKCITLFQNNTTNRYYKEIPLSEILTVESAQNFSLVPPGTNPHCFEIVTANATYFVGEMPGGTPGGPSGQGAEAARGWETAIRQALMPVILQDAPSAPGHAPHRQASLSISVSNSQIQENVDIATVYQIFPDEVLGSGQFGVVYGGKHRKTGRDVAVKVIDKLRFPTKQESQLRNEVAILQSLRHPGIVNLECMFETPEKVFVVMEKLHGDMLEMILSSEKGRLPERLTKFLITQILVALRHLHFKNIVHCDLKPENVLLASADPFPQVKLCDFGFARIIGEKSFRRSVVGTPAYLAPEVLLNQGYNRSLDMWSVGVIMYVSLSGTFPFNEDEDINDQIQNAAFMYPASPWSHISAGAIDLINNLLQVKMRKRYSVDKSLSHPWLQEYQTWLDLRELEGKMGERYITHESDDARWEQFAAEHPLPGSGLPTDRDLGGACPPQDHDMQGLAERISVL

Question: With CC(C)(C)c1nc2c3ccc(F)cc3c3c(=O)[nH]ccc3c2[nH]1 as the compound, how does the residual activity read?
Answer: The residual activity was 40%.

Question: How did the residual activity turn out when Nc1nc(Nc2ccc(S(N)(=O)=O)cc2)nn1C(=O)c1c(F)cccc1F was run?
Answer: The residual activity was 113%.

Question: With O=C(NC(NC(=S)Nc1ccc(F)c([N+](=O)[O-])c1)C(Cl)(Cl)Cl)C(c1ccccc1)c1ccccc1 (centres undefined) as the compound, how does the residual activity read?
Answer: The residual activity was 100%.

Question: NC(=O)c1ccc(-c2nc(-c3ccc4c(c3)OCCO4)c(-c3ccccn3)[nH]2)cc1 was tested. Which residual activity did it give?
Answer: Its residual activity is 98%.

Question: Which residual activity does the source give for CCN(CC)CCNC(=O)c1c(C)[nH]c(/C=C2\C(=O)Nc3ccc(Cl)cc32)c1C here?
Answer: The residual activity was 73%.

Question: With O=C(CCCc1ccc(-c2ccccc2F)cc1)Nc1ccc(O)cc1 as the compound, how does the residual activity read?
Answer: Its residual activity is 110%.
